According to the supplement of paper PMC7411640:
Where a name gives a salt, the structure may show the parent alone.

Test system: MDA-MB-468
Assay: phospho-S6 immunofluorescence (DAPI-normalised), per-plate z-score; higher = higher phospho-S6 signal (less pathway suppression)
Settings: 24 h
Method: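 GPCR-targeted compound library (MedChemExpress HY-L006) tested on MDA-MB-468 PTEN-null TNBC cells in 384-well plates at 0.1, 1 or 10 uM, combined with vehicle, GDC0941 450 nM or lapatinib 1 uM, for 24 h. Phospho-S6 (S240/244) immunofluorescence normalised to DAPI and expressed as a per-plate z-score; values are the mean of biological triplicates.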

Structure (SMILES)	phospho-S6 immunofluorescence (z-score) (co-treatment: GDC0941 450 nM)	phospho-S6 immunofluorescence (z-score) (co-treatment: lapatinib 1 uM)	phospho-S6 immunofluorescence (z-score) (co-treatment: vehicle)
CCCC1O[C@@H]2C[C@H]3[C@@H]4CCC5=CC(=O)C=C[C@]5(C)[C@H]4[C@@H](O)C[C@]3(C)[C@]2(C(=O)CO)O1 (stereo partly drawn) [Budesonide] (compound 10 µM)	-0.53	-0.12	-0.2
COc1ccccc1N1CCN(CCCCN2C(=O)c3ccccc3C2=O)CC1 [NAN-190 (hydrobromide)] (compound 10 µM)	0.76	-0.29	0.19
CN(C)CCSSCCNC(=O)C1CCN(C(=O)CSc2ccc(Cl)cc2)CC1 [6H05 (trifluoroacetate)] (compound 10 µM)	-1.17	2.33	-0.23
CN1CCN(C(=O)c2cc3cc(Cl)ccc3[nH]2)CC1 (compound 10 µM)	0.27	-0.96	0.18
CCc1c(C)[nH]c2c1C(=O)C(CN1CCOCC1)CC2 (stereo not drawn) [Molindone (hydrochloride)] (compound 10 µM)	-0.5	0.28	0.19
CCN1CCCC1CNC(=O)c1cc(S(N)(=O)=O)ccc1OC (stereo not drawn) [Sulpiride] (compound 10 µM)	-0.13	0.19	0.05
CCOc1nc2cccc(C(=O)O)c2n1Cc1ccc(-c2ccccc2-c2nnn[nH]2)cc1 [Candesartan] (compound 10 µM)	1	0.32	0.19
Cc1cc(Cn2cnc3c2CC(C(=O)O)N(C(=O)C(c2ccccc2)c2ccccc2)C3)ccc1N(C)C (stereo not drawn) (compound 10 µM)	-0.71	0.17	0.29
CC[C@H](C)[C@H](NC(=O)[C@H](Cc1ccc(O)cc1)NC(=O)[C@@H](NC(=O)[C@H](CCCNC(=N)N)NC(=O)[C@@H](N)CC(=O)O)C(C)C)C(=O)N[C@@H](Cc1c[nH]cn1)C(=O)N1CCC[C@H]1C(=O)O [Angiotensin (1-7)] (compound 10 µM)	0.11	0.71	-0.4
CC(C)N(CC[C@H](c1ccccc1)c1cc(CO)ccc1O)C(C)C [(R)-5-Hydroxymethyl Tolterodine] (compound 10 µM)	0.35	0.44	0.11
CCC1(c2c[nH]cn2)Cc2ccccc2C1 [Atipamezole] (compound 10 µM)	0.08	-0.83	0.81
CN(C)C(=O)N[C@H]1CC[C@H](CCN2CCN(c3cccc(Cl)c3Cl)CC2)CC1 [Cariprazine (hydrochloride)] (compound 10 µM)	0.26	-1.23	1.3
CCCCCN(CCCOC)C(=O)C(CCC(=O)O)NC(=O)c1ccc(Cl)c(Cl)c1 (stereo not drawn) [Loxiglumide] (compound 10 µM)	0.5	0.64	0.51
O=C(O[C@@H]1C[C@@H]2C[C@H]3C[C@H](C1)N2CC3=O)c1c[nH]c2ccccc12 [Dolasetron (Mesylate hydrate)] (compound 10 µM)	0.52	-0.24	0.62
N=C(N)NCCCCN [Agmatine (sulfate)] (compound 10 µM)	0.88	-0.16	0.73
CCc1cc(-c2noc(-c3cc(OC)nc(C4CCCC4)c3)n2)cc(C)c1OC[C@@H](O)CO [Cenerimod] (compound 10 µM)	-3.08	-4.72	-4.14
Oc1cc2c(cc1O)C(c1ccccc1)CNCC2 (stereo not drawn) (compound 10 µM)	0.77	0.35	1.06
C[C@]12C=CC(=O)C=C1CC[C@H]1[C@@H]3C[C@@H](O)[C@](O)(C(=O)CO)[C@@]3(C)C[C@H](O)[C@@]12F [Triamcinolone] (compound 10 µM)	0.04	0.82	0.94
Cc1cc(C)nc(NS(=O)(=O)c2ccc(NC(=S)NC(=O)COc3ccc(Br)cc3Cl)cc2)n1 (compound 10 µM)	0.46	-0.41	0.28
COc1ccc2c(c1)c(CC(=O)N1CCOCC1)c(C)n2C(=O)c1ccc(Cl)cc1 (compound 10 µM)	-3.35	-6.12	-6.12
COc1ccccc1Oc1c(NS(=O)(=O)c2ccc(C(C)(C)C)cc2)nc(-c2ncccn2)nc1OCCO [Bosentan (hydrate)] (compound 10 µM)	0.28	0.22	0.34
COC(=O)N(C)c1c(N)nc(-c2nn(Cc3ccccc3F)c3ncccc23)nc1N [Riociguat] (compound 10 µM)	-0.84	0.03	-0.56
C[C@H]1C[C@@H]2[C@H]([C@@H](O)C[C@@]3(C)[C@H]2CC[C@]3(O)C(=O)CO)[C@@]2(C)C=CC(=O)C=C12 [Methylprednisolone] (compound 10 µM)	0.3	3.09	0.51
O=C(Nc1cccc(Cl)c1)c1ccccn1 (compound 10 µM)	-1.46	0.72	-0.86
COC(=O)[C@H](c1ccccc1Cl)N1CCc2sccc2C1 [Clopidogrel (hydrogen sulfate)] (compound 10 µM)	0.58	-1.03	-0.92
CS(=O)(=O)c1cc(F)cc2c3c(n(Cc4ccc(Cl)cc4)c12)[C@@H](CC(=O)O)CC3 [Laropiprant] (compound 10 µM)	0.48	0.81	0.75

Structure (SMILES)	phospho-S6 immunofluorescence (z-score) (co-treatment: GDC0941 450 nM)	phospho-S6 immunofluorescence (z-score) (co-treatment: lapatinib 1 uM)	phospho-S6 immunofluorescence (z-score) (co-treatment: vehicle)
Cc1noc(-c2ccc(-c3ccc(CC(=O)O)cc3)cc2)c1NC(=O)O[C@H](C)c1ccccc1 (compound 10 µM)	0.62	1.57	0.63
CCN(CC)CCOC(=O)[C@@H](Cc1cccc2ccccc12)C[C@@H]1CCCO1 [Naftidrofuryl (oxalate)] (compound 10 µM)	-1.27	-0.87	-1.37
Cc1noc(NS(=O)(=O)c2ccc(N)cc2)c1C [Sulfisoxazole] (compound 10 µM)	1.15	-0.03	0.55
CC(C)(C)NCC(O)c1cc(O)cc(O)c1 (stereo not drawn) [Terbutaline (sulfate)] (compound 10 µM)	0.52	1.51	1.44
CC(C)[C@H](NC(=O)[C@H](CCCN=C(N)N)NC(=O)[C@@H](N)CC(=O)O)C(=O)N[C@@H](Cc1ccc(O)cc1)C(=O)N[C@H](C(=O)N[C@@H](Cc1cnc[nH]1)C(=O)N1CCC[C@H]1C(=O)N[C@@H](Cc1ccccc1)C(=O)O)C(C)C [Angiotensin II 5-valine] (compound 10 µM)	1.16	0.49	0.07
COc1ccccc1N1CCN(CC(O)COc2cccc3ccccc23)CC1 (stereo not drawn) [Naftopidil] (compound 10 µM)	-0.13	-0.63	0.64
CCCN(CCC)CCc1cccc2c1CC(=O)N2 [Ropinirole (hydrochloride)] (compound 10 µM)	0.64	1.04	1.01
C[N+]1(C)CCC(OC(=O)C(O)(c2ccccc2)C2CCCC2)C1 (stereo not drawn) [Glycopyrrolate] (compound 10 µM)	0.59	0.25	1.14
Cc1c(-c2ccccc2)oc2c(C(=O)OCCN3CCCCC3)cccc2c1=O [Flavoxate (hydrochloride)] (compound 10 µM)	0.25	0.29	0.07
OCCN1CCN(CCCN2c3ccccc3Sc3ccc(C(F)(F)F)cc32)CC1 [Fluphenazine (dihydrochloride)] (compound 10 µM)	-3.94	-6.77	-2.87
CC(CN1c2ccccc2Sc2ccccc21)N(C)C (stereo not drawn) [Promethazine (hydrochloride)] (compound 10 µM)	-1.86	-2.76	-0.84
COc1ccc2ccc(=O)oc2c1CC=C(C)C [Osthole] (compound 10 µM)	0.06	0.19	0.23
COc1ccccc1Oc1c(NS(=O)(=O)c2ccc(C(C)(C)C)cc2)nc(-c2ncccn2)nc1OCCO [Bosentan] (compound 10 µM)	0.53	0.78	1.05
COc1cc(/C=C/C(=O)NCCn2c(C(F)(F)F)cc3ccccc32)cc(OC)c1OC (compound 10 µM)	-3.69	-6.85	-8.39
CN1CCN(CC(=O)N2c3ccccc3C(=O)Nc3cccnc32)CC1 [Pirenzepine (dihydrochloride)] (compound 10 µM)	1.51	1.09	0.23
CN/C(=N\CCSCc1nc[nH]c1C)NC#N [Cimetidine] (compound 10 µM)	0.86	0.64	-0.63
C[C@H](NC(=O)C(C)(C)Oc1ccc(C(F)(F)F)cn1)[C@@H](Cc1ccc(Cl)cc1)c1cccc(C#N)c1 [Taranabant] (compound 10 µM)	-4.19	-2.35	-2.4
COCc1nnc(N2CC(Oc3ccc(F)cc3Cl)C2)n1-c1ccc(OC)nc1 (compound 10 µM)	-0.38	-0.91	-0.61
c1ccc2c(c1)N=C(N1CCNCC1)c1ccccc1N2 [DREADD agonist 21] (compound 10 µM)	-0.11	-1.74	-0.53
Cc1c(Cc2ccc3ccccc3n2)c2cc(F)ccc2n1CC(=O)O (compound 10 µM)	0	0.39	0.58
CN1CCN(C2=Nc3cc(Cl)ccc3Nc3ccccc32)CC1 [Clozapine] (compound 10 µM)	-0.16	-0.32	-0.32
Cn1c(=O)c2nc[nH]c2n(C)c1=O [Theophylline] (compound 10 µM)	0.11	0.16	0.71
C[C@@H](OC[C@@]1(c2ccccc2)CC[C@]2(CCC(=O)N2)CN1)c1cc(C(F)(F)F)cc(C(F)(F)F)c1 [Rolapitant] (compound 10 µM)	-4.35	-3.8	-0.65
CN(C)CCC(c1ccccc1)c1ccccn1 (stereo not drawn) [Pheniramine (Maleate)] (compound 10 µM)	0.09	0.78	-0.37
CC(C)(C)C1CCC(N(Cc2ccc(C(=O)NCCC(=O)O)cc2)C(=O)Nc2ccc(OC(F)(F)F)cc2)CC1 (stereo not drawn) (compound 10 µM)	-3.4	-4.75	-1.64
